Data published in PubChem BioAssay (NCI).
“And” between values parts separate entries of the source, which are not always exact repeats. Equal values may be shown once. Compounds without any hit were thinned out: in the full panel of roughly 83,000, 20% have a hit.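 Results are percent growth after 48 hours of single-concentration exposure. 100 means growth as in untreated cells, lower positive values show inhibition; negative values down to -100 show cell death.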 The source made the active and inactive calls. The calls were made as follows: active = growth percent below 10; inactive = the rest.

Experiments:
Test in all cases: NCI-60 one-dose screen, 48 h (100 = growth as untreated, 0 = no growth, -100 = all killed)
Conditions in all cases: 10 µM unless noted
[1] = test system: HCT-15 colon
[2] = test system: HT29 colon
[3] = test system: SNB-19 CNS
[4] = test system: U251 CNS
[5] = test system: PC-3 prostate
[6] = test system: SK-MEL-5 melanoma
[7] = test system: UACC-62 melanoma
[8] = test system: LOX IMVI melanoma
[9] = test system: SK-MEL-28 melanoma
[10] = test system: SK-MEL-2 melanoma
[11] = test system: EKVX NSCLC
[12] = test system: SN12C renal
[13] = test system: UO-31 renal
[14] = test system: TK-10 renal
[15] = test system: ACHN renal
[16] = test system: CAKI-1 renal
[17] = test system: A498 renal
[18] = test system: CCRF-CEM leukemia
[19] = test system: MOLT-4 leukemia
[20] = test system: SNB-75 CNS

Measured: growth

COc1c(/C(C)=N/N=c2sc(C(C)=O)nn2-c2ccc(Cl)cc2)c(Oc2ccccc2)c(OC)c2occc12
inactive: [1] 102% and 92.6% | [2] 108% and 86.1% | [3] 96.1% and 98.1% | [4] 99.5% and 97.2% | [5] 102% and 88% | [6] 100% and 103% | [7] 96.1% and 84.7% | [8] 91.8% and 96% | [9] 112% | [10] 111% and 114% | [11] 93.1% and 99.8% | [12] 104% and 98.8% | [13] 75.8% and 72.3% | [14] 124% and 118% | [15] 109% and 101% | [16] 82% and 64.5% | [17] 100% and 77.1% | [18] 106% | [19] 103% and 89.3%

Cn1c(SSc2ccc(-c3cccnc3)n2C)ccc1-c1cccnc1
inactive: [1] 111% and 104% | [2] 110% and 115% | [3] 110% and 109% | [4] 72.6% and 106% | [5] 65% and 68.2% | [6] 95.6% and 91.6% | [7] 82.5% and 109% | [8] 59% and 98.2% | [9] 98.9% and 104% | [10] 106% and 107% | [11] 94.8% and 99.5% | [13] 95.8% and 104% | [14] 117% and 102% | [15] 119% and 108% | [16] 94.3% and 103% | [17] 82.2% and 95.7% | [18] 45.2% and 68.6% | [19] 80.2% and 17.5%

CC1=CCC2CC1C2(C)C (stereo not given)
inactive: [1] 99.5% and 94% | [2] 114% and 105% | [20] 102% and 90.3% | [4] 97.4% and 92% | [6] 102% and 87.7% | [7] 97% and 93.6% | [8] 93.4% and 88.6% | [9] 97.5% and 102% | [11] 91.7% and 83.2% | [12] 103% and 94.4% | [13] 89% and 96.1% | [14] 113% and 119% | [15] 102% and 96.1% | [16] 76.2% and 82.8% | [17] 103% and 81% | [18] 121% and 114% | [19] 96.1% and 96%

Cc1cc(=O)[nH]c(O)c1C#N
inactive: [1] 98% and 107% | [2] 109% and 116% | [20] 72.5% and 96.7% | [4] 101% and 98.2% | [6] 100% and 106% | [7] 97.7% and 96.5% | [8] 98.5% and 97.1% | [9] 98.2% and 157% | [10] 108% | [11] 99.6% and 99.9% | [12] 102% and 93.7% | [13] 87.3% and 105% | [14] 103% and 92.9% | [15] 101% and 95.7% | [16] 90.3% and 60.5% | [17] 114% and 111% | [18] 113% and 90.3% | [19] 106% and 101%

c1ccc2c(CC3=NCCN3)cccc2c1
inactive: [1] 104% and 106% | [2] 103% and 96.3% | [4] 94.6% and 100% | [5] 103% and 96.2% | [6] 92.7% and 108% | [7] 108% and 106% | [8] 91.9% and 99.4% | [9] 109% and 107% | [10] 132% and 110% | [11] 113% and 102% | [12] 103% and 107% | [13] 97.6% and 98.7% | [14] 114% and 108% | [15] 102% and 116% | [16] 92.9% | [17] 90.3% and 81.4% | [18] 99.8% | [19] 113% and 108%

COc1cc(C(=O)N/N=C/c2ccc(N(C)C)cc2)cc(OC)c1OC
inactive: [1] 20% | [20] 38.4% | [5] 25.4% | [7] 43.1% | [8] 20.5% | [9] 53.8% | [11] 75.7% | [12] 41.3% | [15] 45.1% | [16] 68.3%
active: [4] 3.96% | [6] 7.49% | [17] -3.05% | [18] 8.58% | [19] -0.126%

C[N+](C)(C)CN1C(=O)c2ccccc2C1=O
inactive: [1] 103% | [2] 99.6% | [4] 102% | [5] 96.4% | [6] 102% | [7] 101% | [8] 103% | [9] 98.6% | [12] 100% | [13] 97.3% | [15] 102% | [16] 94.4% | [17] 98.2% | [18] 101% | [19] 94.2%

CN1CCN(Cc2occc(=O)c2O)CCN(C)CCN(Cc2occc(=O)c2O)CC1
inactive: [1] 107% and 36% | [2] 96.3% and 11.1% | [4] 94.8% and 23.1% | [5] 80.3% and 35.6% | [6] 81.4% and 47.8% | [8] 99.1% and 43% | [9] 64.4% | [10] 105% and 64.9% | [11] 104% and 62.8% | [12] 87.9% and 82.7% | [13] 92.2% and 66.6% | [14] 100% and 65.2% | [15] 106% and 94% | [16] 99.7% and 42.1% | [17] 95.8% and 13% | [18] 91.5% and 49%

Cc1ccc(F)cc1NC(=O)O/N=C(\Cl)C(C)C
inactive: [7] 82.6% [100 µM] and 60.7% [100 µM] | [14] 65.6% [100 µM] and 72.9% [100 µM]

c1ccc(N(c2ccccc2)c2ccccc2)cc1
inactive: [1] 99.8% | [2] 97% | [3] 102% | [4] 102% | [6] 113% | [7] 104% | [8] 94.5% | [9] 117% | [10] 99.8% | [11] 101% | [13] 86.8% | [14] 98.9% | [15] 103% | [16] 90.3% | [17] 117% | [18] 98% | [19] 95.4%
